Results filed as inconclusive are left out. Some compounds were tested as several samples or in several runs, with calls that do not always agree. Calls of active or inactive are those of the source. Rule for the calls, unless noted: active = hit-call score of the fitted dose curve at least 0.9, where 1 is the maximum; inconclusive = response in the unintended direction; inactive = score below 0.9.
What was measured:
[1] = target: Norway rat Vesicular Monoamine Transporter (VMAT2), neurotransmitter transporter, Slc18a2 (gene 25549) (UniProt Q01827); assay: NVS_TR_rVMAT2: NovaScreen (NVS) Transporter Assay for Norway rat Vesicular Monoamine Transporter (VMAT2), neurotransmitter transporter (AID 2283376);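 note: actives lower the bound radioligand signal below the DMSO level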
Chain of Norway rat Vesicular Monoamine Transporter (VMAT2), neurotransmitter transporter, Slc18a2 (gene 25549) (Q01827 whole entry, looked up): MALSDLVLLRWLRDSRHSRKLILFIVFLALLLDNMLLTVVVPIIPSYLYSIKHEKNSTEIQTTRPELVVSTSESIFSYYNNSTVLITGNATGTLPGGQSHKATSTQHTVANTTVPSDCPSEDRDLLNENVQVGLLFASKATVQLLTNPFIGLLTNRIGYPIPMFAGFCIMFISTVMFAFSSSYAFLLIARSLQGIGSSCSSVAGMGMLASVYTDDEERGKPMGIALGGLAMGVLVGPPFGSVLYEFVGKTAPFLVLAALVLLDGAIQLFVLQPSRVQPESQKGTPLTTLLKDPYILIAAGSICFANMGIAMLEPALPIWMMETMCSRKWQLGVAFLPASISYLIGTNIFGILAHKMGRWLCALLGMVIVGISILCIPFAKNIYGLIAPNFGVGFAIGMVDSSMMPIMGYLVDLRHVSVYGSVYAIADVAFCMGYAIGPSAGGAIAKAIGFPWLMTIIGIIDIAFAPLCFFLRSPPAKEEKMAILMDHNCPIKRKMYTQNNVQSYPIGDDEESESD
Outline: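 Rat forebrain tissue preparation used in a cell-free radioligand binding format; displacement read by filter-based scintillation counting 1 hour after dosing. Primary screen in duplicate at 25 uM, actives then run in concentration series; loss of signal versus DMSO baseline.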

[2] = target: Estrogen receptor beta (Homo sapiens) (UniProt Q92731); assay: OT_ER_ERbERb_1440: Odyssey Thera (OT) 24-hour HEK293T Protein-Complementation Assay for Estrogen Receptor-beta/-beta Homodimer (AID 2283380);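 note: fluorescence gain from ER beta LBD homodimer complementation read by laser scanning cytometry; scored as signal increase over DMSO baseline for both agonists and antagonists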
Chain of Estrogen receptor beta (Homo sapiens) (Q92731 whole entry, looked up, the tested form may be a part): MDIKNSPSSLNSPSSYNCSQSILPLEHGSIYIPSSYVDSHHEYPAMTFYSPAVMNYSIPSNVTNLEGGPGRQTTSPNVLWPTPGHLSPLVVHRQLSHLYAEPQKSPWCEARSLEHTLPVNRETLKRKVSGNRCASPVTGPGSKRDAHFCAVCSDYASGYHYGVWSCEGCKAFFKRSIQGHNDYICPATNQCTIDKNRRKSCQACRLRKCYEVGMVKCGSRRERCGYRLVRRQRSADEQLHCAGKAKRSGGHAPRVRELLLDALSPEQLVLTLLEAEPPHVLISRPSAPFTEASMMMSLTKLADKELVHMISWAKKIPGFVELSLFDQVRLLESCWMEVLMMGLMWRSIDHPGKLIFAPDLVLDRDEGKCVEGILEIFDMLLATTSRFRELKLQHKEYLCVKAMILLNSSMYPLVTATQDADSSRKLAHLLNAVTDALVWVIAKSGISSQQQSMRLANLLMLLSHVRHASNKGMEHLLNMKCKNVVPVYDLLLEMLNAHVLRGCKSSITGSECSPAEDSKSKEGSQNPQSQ
Outline: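 HEK293T cells stably expressing human ER-beta LBD (aa 310-547) PCA homodimer pair, dosed 24 h; formaldehyde-fixed, Draq5-stained. Readout: increase in nuclear (agonist) or nuclear plus cytoplasmic (antagonist) fluorescence intensity versus DMSO, gain-of-signal fitting.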

[3] = target: Estrogen receptor (Homo sapiens) (UniProt P03372); assay: OT_ERa_GFPERaERE_0480: Odyssey Thera (OT) 8-hour HeLa Transcription Induction Assay for Estrogen Receptor (AID 2283381; active = hit-call score of the fitted dose curve at least 0.9, where 1 is the maximum; inactive = score below 0.9)
Chain of Estrogen receptor (Homo sapiens) (P03372 whole entry, looked up): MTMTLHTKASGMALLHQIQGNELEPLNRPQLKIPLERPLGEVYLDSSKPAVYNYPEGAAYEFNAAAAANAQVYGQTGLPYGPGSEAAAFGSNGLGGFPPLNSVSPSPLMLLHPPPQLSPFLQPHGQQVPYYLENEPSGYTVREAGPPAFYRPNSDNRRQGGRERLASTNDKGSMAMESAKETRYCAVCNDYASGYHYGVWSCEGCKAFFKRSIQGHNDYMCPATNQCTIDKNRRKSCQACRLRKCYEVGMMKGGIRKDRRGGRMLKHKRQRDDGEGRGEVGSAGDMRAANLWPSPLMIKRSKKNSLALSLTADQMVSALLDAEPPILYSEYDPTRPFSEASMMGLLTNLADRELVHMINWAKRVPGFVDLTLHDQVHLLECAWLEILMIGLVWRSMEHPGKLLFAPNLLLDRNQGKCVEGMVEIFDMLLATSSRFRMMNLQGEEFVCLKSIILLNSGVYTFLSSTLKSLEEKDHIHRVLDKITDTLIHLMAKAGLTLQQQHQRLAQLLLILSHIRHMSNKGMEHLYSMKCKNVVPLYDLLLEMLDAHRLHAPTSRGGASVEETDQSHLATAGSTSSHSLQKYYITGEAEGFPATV
Outline: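 HeLa cells dosed with compound and imaged by fluorescence microscopy at 8 h; GFP induction from an ERE reporter quantified by high-content image analysis and fitted as gain of signal against DMSO baseline.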

[4] = target: Estrogen receptor (Homo sapiens) (UniProt P03372); assay: OT_ERa_GFPERaERE_0120: Odyssey Thera (OT) 2-hour HeLa Transcription Induction Assay for Estrogen Receptor (AID 2283382)
Outline: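 HeLa cells were dosed with test chemical and read 2 hours later for GFP-ERα/ERE-linked fluorescent protein induction by fluorescence microscopy. Gain-of-signal was fitted relative to DMSO baseline, quantified by high content image analysis.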

[5] = target: Retinoic acid receptor RXR-alpha (Homo sapiens) (UniProt P19793); assay: OT_NURR1_NURR1RXRa_1440: Odyssey Thera (OT) 24-hour HEK293T Protein Complementation Assay for Nurr1/retinoid X receptor (RXR) (AID 2283386)
Chain of Retinoic acid receptor RXR-alpha (Homo sapiens) (P19793 whole entry, looked up, the tested form may be a part): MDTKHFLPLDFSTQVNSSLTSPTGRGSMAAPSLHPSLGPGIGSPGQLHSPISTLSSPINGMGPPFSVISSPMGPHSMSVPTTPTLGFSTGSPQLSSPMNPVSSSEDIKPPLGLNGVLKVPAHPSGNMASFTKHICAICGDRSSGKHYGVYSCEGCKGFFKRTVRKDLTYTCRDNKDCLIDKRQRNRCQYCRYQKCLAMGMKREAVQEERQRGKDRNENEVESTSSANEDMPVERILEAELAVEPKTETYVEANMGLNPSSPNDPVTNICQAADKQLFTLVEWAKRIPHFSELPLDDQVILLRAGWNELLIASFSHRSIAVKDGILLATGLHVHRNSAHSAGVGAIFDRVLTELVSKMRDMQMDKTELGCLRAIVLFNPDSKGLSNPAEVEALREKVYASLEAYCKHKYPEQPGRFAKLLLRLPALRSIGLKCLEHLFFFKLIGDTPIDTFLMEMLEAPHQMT
Outline: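 HEK293T cells were dosed with compound and read 24 h later by fluorescence intensity in a protein-fragment complementation format, where Nurr1–RXRα interaction reconstitutes a split reporter. Activity was fitted as gain of signal relative to DMSO baseline.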

[6] = target: Peroxisome proliferator-activated receptor gamma (Homo sapiens) (UniProt P37231); assay: OT_PPARg_PPARgSRC1_1440: Odyssey Thera (OT) 24-hour Protein-Complementation Assay for Peroxisome Proliferator-activated Receptor Gamma/ SRC-1 Co-activator (AID 2283388);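 note: nuclear to cytoplasmic ratio of reconstituted Venus YFP fluorescence in fixed imaged cells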
Chain of Peroxisome proliferator-activated receptor gamma (Homo sapiens) (P37231 whole entry, looked up, the tested form may be a part): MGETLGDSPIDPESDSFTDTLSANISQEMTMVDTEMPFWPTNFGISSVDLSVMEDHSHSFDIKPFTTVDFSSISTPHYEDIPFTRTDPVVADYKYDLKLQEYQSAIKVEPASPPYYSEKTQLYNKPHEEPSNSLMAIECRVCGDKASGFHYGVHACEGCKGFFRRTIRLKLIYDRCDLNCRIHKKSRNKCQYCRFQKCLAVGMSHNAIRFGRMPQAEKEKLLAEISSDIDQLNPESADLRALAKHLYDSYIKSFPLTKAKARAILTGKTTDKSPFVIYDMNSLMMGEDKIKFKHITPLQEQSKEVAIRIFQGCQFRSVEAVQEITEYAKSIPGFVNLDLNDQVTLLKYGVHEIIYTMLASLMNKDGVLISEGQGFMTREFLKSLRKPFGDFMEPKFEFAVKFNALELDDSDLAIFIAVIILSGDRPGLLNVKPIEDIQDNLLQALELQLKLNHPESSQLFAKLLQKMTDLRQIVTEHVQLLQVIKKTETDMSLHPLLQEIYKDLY
Outline: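 Readout: nuclear-to-cytoplasmic 488 nm fluorescence ratio, ≥350 cells per image, 8 images per well, after 24 h compound exposure of HEK293T expressing PPARg/SRC-1 split-YFP fusions. Activity fitted in positive direction against DMSO.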

[7] = CEETOX_H295R_OHPREG: CeeTox H295R High-throughput Steroidogenesis Assay for OH-Pregnenolone (OHPREG) (AID 2283434; active = hit-call score of the fitted dose curve at least 0.9, where 1 is the maximum; inactive = score below 0.9); conditions: actives raise or lower the signal
Outline: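 Human adrenal H295R cells were prestimulated 48 h with 10 uM forskolin, then exposed 48 h to chemical in 0.1% DMSO. Medium 17alpha-hydroxypregnenolone was quantified by HPLC-MS/MS after MTBE extraction; bidirectional fitting versus DMSO baseline.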

[8] = CEETOX_H295R_OHPROG: CeeTox H295R High-throughput Steroidogenesis Assay for OH-Progesterone (OHPROG) (AID 2283435; active = hit-call score of the fitted dose curve at least 0.9, where 1 is the maximum; inactive = score below 0.9); conditions: actives raise or lower the signal
Outline: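 H295R human adrenal cells were prestimulated 48 h with 10 uM forskolin, then exposed 48 h to test chemical (0.1% DMSO final). 17alpha-hydroxyprogesterone in medium was measured by HPLC-MS/MS after MTBE extraction; bidirectional fitting vs DMSO.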

[9] = CEETOX_H295R_ESTRADIOL: CeeTox H295R High-throughput Steroidogenesis Assay for Estradiol (AID 2283440; active = hit-call score of the fitted dose curve at least 0.9, where 1 is the maximum; inactive = score below 0.9;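 note: estradiol secreted into medium quantified by LC-MS/MS after dansyl derivatisation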); conditions: actives raise or lower the signal
Outline: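 H295R, 48 h forskolin (10 uM) prestim → 48 h compound, 0.1% DMSO final. Estradiol in medium: MTBE extraction, dansyl chloride derivatization, LC-MS/MS. Fit bidirectional vs DMSO baseline; MTT viability in same wells.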

[10] = CEETOX_H295R_ESTRONE: CeeTox H295R High-throughput Steroidogenesis Assay for Estrone (AID 2283441; active = hit-call score of the fitted dose curve at least 0.9, where 1 is the maximum; inactive = score below 0.9;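 note: estrone secreted into medium measured by LC-MS/MS after dansyl derivatization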); conditions: actives raise or lower the signal
Outline: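 H295R cells; 48 h forskolin (10 uM) prestimulation; 48 h compound exposure, 0.1% DMSO final. Medium estrone: MTBE extraction, dansyl derivatization, HPLC-MS/MS. Bidirectional fit vs DMSO.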

[11] = target: Bile acid receptor (Homo sapiens) (UniProt Q96RI1); assay: OT_FXR_FXRSRC1_0480: Odyssey Thera (OT) 8-hour HEK293T Protein-Complementation Assay for Farnesoid X receptor/SRC-1 Co-activator (AID 2283383)
Chain of Bile acid receptor (Homo sapiens) (Q96RI1 whole entry, looked up, the tested form may be a part): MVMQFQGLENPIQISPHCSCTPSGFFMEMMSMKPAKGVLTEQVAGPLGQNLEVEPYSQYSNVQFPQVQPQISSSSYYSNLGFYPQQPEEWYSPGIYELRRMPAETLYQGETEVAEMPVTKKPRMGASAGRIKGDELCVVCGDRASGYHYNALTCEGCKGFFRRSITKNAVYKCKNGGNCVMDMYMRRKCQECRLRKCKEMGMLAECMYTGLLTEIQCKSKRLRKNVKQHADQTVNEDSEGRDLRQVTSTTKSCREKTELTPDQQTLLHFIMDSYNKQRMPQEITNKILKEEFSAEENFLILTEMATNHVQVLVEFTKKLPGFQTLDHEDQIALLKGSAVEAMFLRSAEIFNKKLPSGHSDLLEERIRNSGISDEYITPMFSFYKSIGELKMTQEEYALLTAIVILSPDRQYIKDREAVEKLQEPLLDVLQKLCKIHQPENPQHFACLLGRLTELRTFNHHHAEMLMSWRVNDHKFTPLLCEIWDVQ
Outline: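 HEK293T cells expressing FXR and SRC-1 fused to reporter fragments were dosed with compound for 8 h; fluorescence from the reconstituted reporter marked co-activator recruitment. Gain of signal was fitted against the DMSO baseline.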

[12] = target: Bile acid receptor (Homo sapiens) (UniProt Q96RI1); assay: OT_FXR_FXRSRC1_1440: Odyssey Thera (OT) 24-hour HEK293T Protein-Complementation Assay for Farnesoid X receptor/SRC-1 Co-activator (AID 2283384)
Outline: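 HEK293T cells were dosed with compound and read 24 h later by fluorescence intensity from protein-fragment complementation reporting FXR/SRC-1 co-activator interaction. Gain of signal was fitted relative to DMSO negative control as baseline.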

[13] = target: Peroxisome proliferator-activated receptor gamma (Homo sapiens) (UniProt P37231); assay: OT_PPARg_PPARgSRC1_0480: Odyssey Thera (OT) 8-hour Protein-Complementation Assay for Peroxisome Proliferator-activated Receptor Gamma / SRC-1 Co-activator (AID 2283387);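 note: nuclear to cytoplasmic split Venus YFP fluorescence ratio reporting PPARg SRC-1 interaction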
Outline: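 Read-out: 488 nm N/C fluorescence ratio from complemented Venus YFP fragments, ≥350 cells per image, gain-of-signal fitted against DMSO baseline. Fusions of PPARg/SRC-1 with IFP1/IFP2 expressed transiently in HEK293T; compounds applied 8 h.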

[14] = target: Agonist Androgen Response Element (ARE), AR (gene 367) (UniProt P10275); assay: OT_AR_ARELUC_AG_1440: Odyssey Thera (OT) 24-hour CHO-K1 Luciferase Assay for Agonist Androgen Response Element (ARE) (AID 2283379)
Chain of Agonist Androgen Response Element (ARE), AR (gene 367) (P10275 whole entry, looked up): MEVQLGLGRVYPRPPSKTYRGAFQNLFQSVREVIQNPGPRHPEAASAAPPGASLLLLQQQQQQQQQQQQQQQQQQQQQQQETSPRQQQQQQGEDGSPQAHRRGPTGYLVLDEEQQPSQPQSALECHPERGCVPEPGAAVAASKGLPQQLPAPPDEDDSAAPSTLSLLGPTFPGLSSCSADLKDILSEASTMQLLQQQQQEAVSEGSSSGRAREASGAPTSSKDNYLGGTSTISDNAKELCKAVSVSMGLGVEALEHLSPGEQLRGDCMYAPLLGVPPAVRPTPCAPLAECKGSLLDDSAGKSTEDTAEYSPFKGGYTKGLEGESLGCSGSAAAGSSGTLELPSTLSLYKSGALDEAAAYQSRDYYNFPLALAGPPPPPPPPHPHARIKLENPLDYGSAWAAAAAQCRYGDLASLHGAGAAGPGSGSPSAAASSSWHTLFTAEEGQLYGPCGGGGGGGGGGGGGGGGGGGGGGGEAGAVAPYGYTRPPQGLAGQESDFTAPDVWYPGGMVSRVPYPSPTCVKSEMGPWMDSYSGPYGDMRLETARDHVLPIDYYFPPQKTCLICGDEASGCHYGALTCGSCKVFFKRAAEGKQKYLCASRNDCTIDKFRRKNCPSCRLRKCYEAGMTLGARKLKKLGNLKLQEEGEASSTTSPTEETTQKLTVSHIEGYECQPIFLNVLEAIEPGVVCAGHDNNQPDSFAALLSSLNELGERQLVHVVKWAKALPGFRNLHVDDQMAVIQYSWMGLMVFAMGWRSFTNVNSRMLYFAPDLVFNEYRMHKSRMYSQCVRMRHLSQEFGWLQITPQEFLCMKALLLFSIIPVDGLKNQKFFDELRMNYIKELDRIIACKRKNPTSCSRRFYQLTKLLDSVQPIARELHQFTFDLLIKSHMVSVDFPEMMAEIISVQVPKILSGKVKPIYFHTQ
Outline: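 Seed CHO-K1 cells; dose compounds for 24 h; add D-luciferin plus ATP in PBS; read luminescence. Signal increase relative to vehicle defines agonist activity, with at least 3 replicate wells per sample.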

[15] = target: Retinoic acid receptor RXR-alpha (Homo sapiens) (UniProt P19793); assay: OT_NURR1_NURR1RXRa_0480: Odyssey Thera (OT) 8-hour HEK293T Protein Complementation Assay for Nurr1/retinoid X receptor (RXR) (AID 2283385)
Outline: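 HEK293T cells expressing Nurr1 and RXRα fused to reporter fragments were dosed with compound for 8 hours. Complex formation was read as fluorescence intensity and analysed as gain of signal against DMSO as baseline.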

[16] = CEETOX_H295R_11DCORT: CeeTox H295R High-throughput Steroidogenesis Assay for 11-Deoxycortisol (11DCORT) (AID 2283432; active = hit-call score of the fitted dose curve at least 0.9, where 1 is the maximum; inactive = score below 0.9;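 for AC50: 11-deoxycortisol secreted into the medium measured by LC-MS/MS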); conditions: actives raise or lower the signal
Outline: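 H295R cells; 10 uM forskolin prestim 48 h; compound in 0.1% DMSO 48 h; media extracted with MTBE; 11-deoxycortisol by LC-MS/MS, 7-point standard curve; gain/loss vs DMSO baseline; viability by MTT in same wells.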

[17] = CEETOX_H295R_ANDR: CeeTox H295R High-throughput Steroidogenesis Assay for Androstenedione (ANDR) (AID 2283436; active = hit-call score of the fitted dose curve at least 0.9, where 1 is the maximum; inactive = score below 0.9); conditions: actives raise or lower the signal
Outline: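 H295R human adrenal cells (passages ≤10) were exposed to test chemicals for 48 h; androstenedione in medium was MTBE-extracted and quantified by HPLC-MS/MS against a 7-point standard curve. Bidirectional fitting used DMSO as baseline.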

[18] = CEETOX_H295R_CORTISOL: CeeTox H295R High-throughput Steroidogenesis Assay for Cortisol (AID 2283438; active = hit-call score of the fitted dose curve at least 0.9, where 1 is the maximum; inactive = score below 0.9;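 note: cortisol secreted into medium quantified by LC-MS/MS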); conditions: actives raise or lower the signal
Outline: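 H295R human adrenal cells were prestimulated 48 h with 10 uM forskolin, then exposed 48 h to test chemical (0.1% DMSO final). Medium cortisol was quantified by HPLC-MS/MS after MTBE extraction; bidirectional fitting relative to DMSO baseline.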

[19] = CEETOX_H295R_DOC: CeeTox H295R High-throughput Steroidogenesis Assay for DOC (AID 2283439; active = hit-call score of the fitted dose curve at least 0.9, where 1 is the maximum; inactive = score below 0.9); conditions: actives raise or lower the signal
Outline: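 H295R adrenal cells prestimulated 48 h with 10 uM forskolin, then exposed 48 h to test chemical (0.1% DMSO final). Medium 11-deoxycorticosterone extracted with MTBE, quantified by HPLC-MS/MS; bidirectional fit versus DMSO baseline; MTT viability in same wells.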

Measured: AC50

CSc1nc(NC(C)C)nc(NC(C)C)n1
inactive: [1] | [2] | [3] | [4] | [5] | [6] | [7] | [8] | [9]
active: [10] 2.54 µM

CCC(CC)Nc1c([N+](=O)[O-])cc(C)c(C)c1[N+](=O)[O-]
active: [2] 13.5 µM | [11] 43.3 µM | [12] 71.7 µM | [5] 82.1 µM
inactive: [5] | [13] | [6]

CCCSP(=O)(OCC)SCCC
not listed: [1] | [3] | [4] | [9] | [10] | [13]
inactive: all other assays above

COc1ccc(C(=CC(=O)N2CCOCC2)c2ccc(Cl)cc2)cc1OC
active: [11] 31.5 µM | [12] 76.3 µM | [18] 35.2 µM
not listed: [1] | [3] | [4] | [9] | [10] | [14]
inactive: all other assays above

CCNc1nc(Cl)nc(NC(C)(C)C#N)n1
inactive: [2] | [5] | [6] | [16] | [7] | [8] | [18] | [19]

CNC(=O)Oc1cccc2c1OC(C)(C)O2
inactive: [3] | [4] | [12] | [15] | [13] | [6] | [16] | [7] | [18] | [19]
active: [8] 30.9 µM

CC(C)[C@H](C(=O)O[C@H](C#N)c1cccc(Oc2ccccc2)c1)c1ccc(Cl)cc1
inactive: [2] | [5] | [6]

CCc1cccc(C)c1N(C(=O)CCl)C(C)COC (stereo unspecified)
inactive: [2] | [5] | [13] | [6] | [7] | [8]

CC(=NC#N)N(C)Cc1ccc(Cl)nc1
inactive: [2] | [5] | [6]

CCOP(=S)(OCC)Oc1ccc([N+](=O)[O-])cc1
inactive: [5] | [6] | [7]
active: [16] 2.57 µM | [8] 0.39 µM | [18] 1.93 µM | [19] 0.775 µM

CCCCN(CC)c1c([N+](=O)[O-])cc(C(F)(F)F)cc1[N+](=O)[O-]
inactive: [2] | [15] | [5] | [6] | [7] | [8] | [18] | [19]

CCOP(=O)(SC(C)CC)N1CCSC1=O (stereo unspecified)
inactive: [15] | [5] | [6]

COc1cc(OC)nc(Sc2cccc(Cl)c2C(=O)O)n1
inactive: [5] | [13] | [6]

CC(COc1ccc(Oc2ccccc2)cc1)Oc1ccccn1 (stereo unspecified)
inactive: [2] | [5] | [6] | [7] | [8] | [17]
active: [11] 43 µM | [12] 7.29 µM

CN(C)[C@@H]1C(=O)C(C(N)=O)=C(O)[C@@]2(O)C(=O)C3=C(O)c4c(O)cccc4[C@@](C)(O)[C@H]3[C@H](O)[C@@H]12
inactive: [5] | [6]
active: [5] 23.7 µM

CC1=NNC(=O)N(/N=C/c2cccnc2)C1
inactive: [2] | [5] | [13] | [6]

COc1cccc(C(=O)NN(C(=O)c2cc(C)cc(C)c2)C(C)(C)C)c1C
active: [11] 14.7 µM | [12] 27 µM
inactive: [2] | [5] | [6] | [7]

Source: PubChem BioAssay (EPA / NIEHS)
